Measured values published in the supplement of paper PMC11732987, “Enantioselective OTUD7B fragment discovery through chemoproteomics screening and high-throughput optimisation” (Communications Chemistry, 2025).

Assays:
Assay in all cases: log2 ratio of Biotin-Ahx-Ub-VS probe labelling (fragment/DMSO); higher = less target engagement (more negative = stronger competition), active = hit call of the paper (q ≤ 0.05, log2 ratio ≤ -1)
Settings in all cases: compound concentration: 200 uM; treatment time: 3 h
USP42 = target: T1, USP42 (UniProt Q9H9J4)
T1 sequence (whole entry): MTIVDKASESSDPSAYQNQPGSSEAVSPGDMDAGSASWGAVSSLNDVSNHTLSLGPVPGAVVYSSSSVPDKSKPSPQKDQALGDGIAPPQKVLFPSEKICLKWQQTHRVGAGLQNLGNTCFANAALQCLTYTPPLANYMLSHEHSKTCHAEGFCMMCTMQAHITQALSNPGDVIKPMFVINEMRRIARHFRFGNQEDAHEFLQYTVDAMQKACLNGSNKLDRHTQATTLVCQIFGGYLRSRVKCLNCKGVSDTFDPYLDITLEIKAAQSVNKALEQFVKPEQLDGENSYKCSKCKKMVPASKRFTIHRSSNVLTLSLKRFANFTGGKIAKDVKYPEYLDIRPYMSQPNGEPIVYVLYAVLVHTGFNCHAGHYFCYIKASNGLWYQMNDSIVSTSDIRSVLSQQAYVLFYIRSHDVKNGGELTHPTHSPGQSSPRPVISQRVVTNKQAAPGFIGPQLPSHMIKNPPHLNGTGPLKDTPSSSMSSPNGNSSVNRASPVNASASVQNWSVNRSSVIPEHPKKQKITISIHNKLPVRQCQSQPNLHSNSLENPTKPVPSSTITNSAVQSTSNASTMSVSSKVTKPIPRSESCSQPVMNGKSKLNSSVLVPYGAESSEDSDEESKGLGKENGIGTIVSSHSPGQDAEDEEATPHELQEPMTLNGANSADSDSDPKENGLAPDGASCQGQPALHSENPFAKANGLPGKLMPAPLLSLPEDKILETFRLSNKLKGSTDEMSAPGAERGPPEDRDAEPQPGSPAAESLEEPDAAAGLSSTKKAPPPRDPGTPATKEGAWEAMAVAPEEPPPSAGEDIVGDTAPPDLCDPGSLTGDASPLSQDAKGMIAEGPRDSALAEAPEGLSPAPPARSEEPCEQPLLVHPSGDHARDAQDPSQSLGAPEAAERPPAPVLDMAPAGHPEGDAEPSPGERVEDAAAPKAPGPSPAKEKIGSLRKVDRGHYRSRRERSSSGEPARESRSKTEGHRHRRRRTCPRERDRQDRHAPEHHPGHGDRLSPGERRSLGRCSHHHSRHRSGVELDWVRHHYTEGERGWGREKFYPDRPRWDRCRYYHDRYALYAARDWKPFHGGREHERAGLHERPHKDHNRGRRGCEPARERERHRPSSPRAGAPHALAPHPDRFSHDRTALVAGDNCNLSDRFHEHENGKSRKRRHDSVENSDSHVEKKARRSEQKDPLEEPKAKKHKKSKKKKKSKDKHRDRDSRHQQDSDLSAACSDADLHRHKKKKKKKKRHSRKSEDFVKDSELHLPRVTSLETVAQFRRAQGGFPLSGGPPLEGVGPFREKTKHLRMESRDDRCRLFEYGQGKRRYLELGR
How it was run: (§1)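 Labelling with Biotin-Ahx-Ub-VS (0.5 µM final, 1 h) followed a 3 h triplicate treatment of HEK293T lysate (495 µg per sample, Tris/CHAPS/IGEPAL buffer with protease inhibitors) with fragment at 200 µM or vehicle. Labelled DUBs were NeutrAvidin-enriched, digested with LysC and trypsin, and run by diaPASEF LC-MS/MS. The values, average log2 fragment/vehicle ratios by unpaired t-test, come from global-median-normalised Spectronaut label-free quantities. Proteins with ≥2 unique peptides were used.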

USP46 = USP46 (UniProt P62068)
USP46, sequence (P62068 whole entry): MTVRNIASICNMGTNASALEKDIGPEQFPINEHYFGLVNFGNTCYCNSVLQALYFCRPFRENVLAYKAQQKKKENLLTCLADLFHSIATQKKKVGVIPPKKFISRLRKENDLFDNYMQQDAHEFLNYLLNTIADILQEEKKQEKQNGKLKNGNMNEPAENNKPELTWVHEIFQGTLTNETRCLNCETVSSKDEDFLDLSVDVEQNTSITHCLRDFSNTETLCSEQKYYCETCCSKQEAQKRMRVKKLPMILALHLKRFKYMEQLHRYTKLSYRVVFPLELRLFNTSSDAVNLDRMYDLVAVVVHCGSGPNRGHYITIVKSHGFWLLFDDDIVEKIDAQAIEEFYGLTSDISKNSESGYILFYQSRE
How it was run: as §1

USP47 = target: T2, USP47 (UniProt Q96K76)
T2 sequence (whole entry): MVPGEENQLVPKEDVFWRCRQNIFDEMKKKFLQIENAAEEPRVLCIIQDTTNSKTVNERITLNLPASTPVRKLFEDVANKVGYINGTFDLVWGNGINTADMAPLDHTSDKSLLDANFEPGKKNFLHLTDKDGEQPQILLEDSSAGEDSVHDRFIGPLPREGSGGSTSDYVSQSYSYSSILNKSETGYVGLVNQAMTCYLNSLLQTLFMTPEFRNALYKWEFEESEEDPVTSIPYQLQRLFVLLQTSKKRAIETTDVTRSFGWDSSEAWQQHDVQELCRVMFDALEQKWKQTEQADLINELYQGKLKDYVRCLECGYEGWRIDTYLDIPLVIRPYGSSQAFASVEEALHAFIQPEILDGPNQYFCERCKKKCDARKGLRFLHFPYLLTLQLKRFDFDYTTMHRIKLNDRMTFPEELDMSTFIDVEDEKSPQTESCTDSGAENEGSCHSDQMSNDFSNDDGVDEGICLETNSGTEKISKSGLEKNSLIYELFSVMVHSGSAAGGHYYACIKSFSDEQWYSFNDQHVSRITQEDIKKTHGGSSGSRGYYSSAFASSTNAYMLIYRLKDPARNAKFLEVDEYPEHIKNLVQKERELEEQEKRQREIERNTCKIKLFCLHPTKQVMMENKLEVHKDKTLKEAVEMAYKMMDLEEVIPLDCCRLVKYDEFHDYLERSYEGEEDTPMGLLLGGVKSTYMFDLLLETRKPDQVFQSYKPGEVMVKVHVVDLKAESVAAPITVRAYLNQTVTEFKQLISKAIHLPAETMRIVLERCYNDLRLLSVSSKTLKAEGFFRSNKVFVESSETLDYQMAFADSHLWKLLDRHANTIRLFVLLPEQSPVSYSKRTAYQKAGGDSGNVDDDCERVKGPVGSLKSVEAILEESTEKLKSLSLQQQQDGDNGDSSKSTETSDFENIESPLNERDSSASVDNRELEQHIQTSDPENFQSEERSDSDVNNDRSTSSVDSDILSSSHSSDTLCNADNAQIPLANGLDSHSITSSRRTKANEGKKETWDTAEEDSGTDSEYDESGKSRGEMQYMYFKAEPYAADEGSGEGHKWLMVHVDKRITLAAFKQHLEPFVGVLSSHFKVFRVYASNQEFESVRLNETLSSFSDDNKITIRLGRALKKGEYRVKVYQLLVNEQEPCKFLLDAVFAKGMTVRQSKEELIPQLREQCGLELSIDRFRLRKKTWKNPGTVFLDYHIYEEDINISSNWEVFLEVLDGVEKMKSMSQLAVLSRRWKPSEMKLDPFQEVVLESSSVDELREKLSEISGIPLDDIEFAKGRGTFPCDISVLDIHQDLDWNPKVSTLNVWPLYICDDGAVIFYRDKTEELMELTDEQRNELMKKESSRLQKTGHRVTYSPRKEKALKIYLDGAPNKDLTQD
How it was run: as §1

USP48 = target: T3, USP48 (UniProt Q86UV5)
T3 sequence (whole entry): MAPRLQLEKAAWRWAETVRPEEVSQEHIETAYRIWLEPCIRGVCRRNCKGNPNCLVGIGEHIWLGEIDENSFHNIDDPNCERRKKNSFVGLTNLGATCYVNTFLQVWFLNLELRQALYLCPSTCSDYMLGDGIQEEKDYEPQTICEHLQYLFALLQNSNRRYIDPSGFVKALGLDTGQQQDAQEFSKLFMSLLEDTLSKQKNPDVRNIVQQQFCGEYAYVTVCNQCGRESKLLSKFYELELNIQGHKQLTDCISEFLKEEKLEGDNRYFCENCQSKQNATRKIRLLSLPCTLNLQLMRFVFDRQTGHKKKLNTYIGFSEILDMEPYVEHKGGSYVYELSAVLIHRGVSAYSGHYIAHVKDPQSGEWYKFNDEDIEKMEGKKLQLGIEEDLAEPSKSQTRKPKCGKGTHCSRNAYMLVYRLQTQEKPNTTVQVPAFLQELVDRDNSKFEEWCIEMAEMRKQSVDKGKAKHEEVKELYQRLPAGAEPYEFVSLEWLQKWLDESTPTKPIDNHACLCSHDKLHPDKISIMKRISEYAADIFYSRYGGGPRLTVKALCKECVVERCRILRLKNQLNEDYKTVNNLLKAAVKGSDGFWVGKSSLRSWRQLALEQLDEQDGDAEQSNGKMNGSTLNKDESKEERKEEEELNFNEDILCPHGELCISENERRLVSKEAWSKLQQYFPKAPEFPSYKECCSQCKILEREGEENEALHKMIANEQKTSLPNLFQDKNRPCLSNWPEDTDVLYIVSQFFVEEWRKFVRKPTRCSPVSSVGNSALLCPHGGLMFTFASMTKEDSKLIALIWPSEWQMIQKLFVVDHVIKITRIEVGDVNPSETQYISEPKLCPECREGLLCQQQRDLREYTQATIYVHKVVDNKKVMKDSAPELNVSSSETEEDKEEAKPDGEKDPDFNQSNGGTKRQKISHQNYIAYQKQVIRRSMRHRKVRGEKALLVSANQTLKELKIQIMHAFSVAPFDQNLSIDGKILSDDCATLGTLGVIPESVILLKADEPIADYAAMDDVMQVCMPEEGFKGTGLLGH
How it was run: as §1

USP5 = target: T4, USP5 (UniProt P45974)
T4 sequence (whole entry): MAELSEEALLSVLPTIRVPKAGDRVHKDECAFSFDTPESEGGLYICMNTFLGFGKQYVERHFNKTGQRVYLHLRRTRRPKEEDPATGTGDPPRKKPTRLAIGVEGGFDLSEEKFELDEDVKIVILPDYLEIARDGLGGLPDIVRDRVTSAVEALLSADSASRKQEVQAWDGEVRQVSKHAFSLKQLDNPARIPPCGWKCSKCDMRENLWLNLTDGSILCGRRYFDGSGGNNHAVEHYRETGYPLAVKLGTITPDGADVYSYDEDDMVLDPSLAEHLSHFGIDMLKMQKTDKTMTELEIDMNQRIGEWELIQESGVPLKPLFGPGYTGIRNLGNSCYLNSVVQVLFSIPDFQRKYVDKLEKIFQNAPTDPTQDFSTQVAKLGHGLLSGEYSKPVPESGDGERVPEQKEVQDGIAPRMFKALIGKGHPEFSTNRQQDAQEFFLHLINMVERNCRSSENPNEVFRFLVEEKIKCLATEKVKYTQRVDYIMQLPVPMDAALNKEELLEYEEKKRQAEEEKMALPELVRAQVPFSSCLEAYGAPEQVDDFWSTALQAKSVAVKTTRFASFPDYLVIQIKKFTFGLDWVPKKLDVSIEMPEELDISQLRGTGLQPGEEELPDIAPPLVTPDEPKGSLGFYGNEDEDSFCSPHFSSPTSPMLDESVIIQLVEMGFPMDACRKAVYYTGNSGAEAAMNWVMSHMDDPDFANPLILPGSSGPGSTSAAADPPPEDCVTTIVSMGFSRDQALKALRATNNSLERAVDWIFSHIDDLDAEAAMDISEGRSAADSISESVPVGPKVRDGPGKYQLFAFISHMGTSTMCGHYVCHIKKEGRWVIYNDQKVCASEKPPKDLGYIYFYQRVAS
How it was run: as §1

USP54 = USP54 (UniProt Q70EL1)
How it was run: as §1

USP7 = USP7 (UniProt Q93009)
USP7, sequence (Q93009 whole entry, looked up): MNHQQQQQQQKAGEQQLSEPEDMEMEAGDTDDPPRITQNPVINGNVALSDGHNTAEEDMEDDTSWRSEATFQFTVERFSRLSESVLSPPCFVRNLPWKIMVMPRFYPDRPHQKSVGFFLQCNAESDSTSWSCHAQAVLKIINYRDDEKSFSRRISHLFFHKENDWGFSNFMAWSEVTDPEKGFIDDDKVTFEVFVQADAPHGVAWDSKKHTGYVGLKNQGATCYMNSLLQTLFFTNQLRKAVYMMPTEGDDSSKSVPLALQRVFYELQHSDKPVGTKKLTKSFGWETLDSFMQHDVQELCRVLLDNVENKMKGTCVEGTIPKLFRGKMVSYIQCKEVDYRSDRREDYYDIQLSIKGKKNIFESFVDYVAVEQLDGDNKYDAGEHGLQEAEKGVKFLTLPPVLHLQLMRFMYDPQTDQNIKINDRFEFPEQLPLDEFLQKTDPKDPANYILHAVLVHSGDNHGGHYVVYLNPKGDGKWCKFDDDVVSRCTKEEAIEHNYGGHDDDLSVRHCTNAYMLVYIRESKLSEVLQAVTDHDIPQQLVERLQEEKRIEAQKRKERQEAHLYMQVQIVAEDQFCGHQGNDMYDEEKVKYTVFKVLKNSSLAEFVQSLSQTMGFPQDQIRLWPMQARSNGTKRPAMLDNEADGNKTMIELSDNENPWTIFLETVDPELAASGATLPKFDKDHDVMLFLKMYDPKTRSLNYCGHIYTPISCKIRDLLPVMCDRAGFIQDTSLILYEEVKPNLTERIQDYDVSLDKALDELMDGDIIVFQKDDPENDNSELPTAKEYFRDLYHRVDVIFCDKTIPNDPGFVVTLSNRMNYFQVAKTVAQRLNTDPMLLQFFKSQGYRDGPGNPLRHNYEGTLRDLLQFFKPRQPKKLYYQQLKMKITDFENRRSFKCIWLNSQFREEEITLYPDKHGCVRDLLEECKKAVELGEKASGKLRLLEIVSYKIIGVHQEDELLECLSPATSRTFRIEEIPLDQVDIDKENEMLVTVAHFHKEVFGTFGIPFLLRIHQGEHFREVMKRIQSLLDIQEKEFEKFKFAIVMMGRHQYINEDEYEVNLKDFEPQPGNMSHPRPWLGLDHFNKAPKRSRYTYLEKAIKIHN
How it was run: as §1

USP8 = target: T5, USP8 (UniProt P40818)
T5 sequence (whole entry): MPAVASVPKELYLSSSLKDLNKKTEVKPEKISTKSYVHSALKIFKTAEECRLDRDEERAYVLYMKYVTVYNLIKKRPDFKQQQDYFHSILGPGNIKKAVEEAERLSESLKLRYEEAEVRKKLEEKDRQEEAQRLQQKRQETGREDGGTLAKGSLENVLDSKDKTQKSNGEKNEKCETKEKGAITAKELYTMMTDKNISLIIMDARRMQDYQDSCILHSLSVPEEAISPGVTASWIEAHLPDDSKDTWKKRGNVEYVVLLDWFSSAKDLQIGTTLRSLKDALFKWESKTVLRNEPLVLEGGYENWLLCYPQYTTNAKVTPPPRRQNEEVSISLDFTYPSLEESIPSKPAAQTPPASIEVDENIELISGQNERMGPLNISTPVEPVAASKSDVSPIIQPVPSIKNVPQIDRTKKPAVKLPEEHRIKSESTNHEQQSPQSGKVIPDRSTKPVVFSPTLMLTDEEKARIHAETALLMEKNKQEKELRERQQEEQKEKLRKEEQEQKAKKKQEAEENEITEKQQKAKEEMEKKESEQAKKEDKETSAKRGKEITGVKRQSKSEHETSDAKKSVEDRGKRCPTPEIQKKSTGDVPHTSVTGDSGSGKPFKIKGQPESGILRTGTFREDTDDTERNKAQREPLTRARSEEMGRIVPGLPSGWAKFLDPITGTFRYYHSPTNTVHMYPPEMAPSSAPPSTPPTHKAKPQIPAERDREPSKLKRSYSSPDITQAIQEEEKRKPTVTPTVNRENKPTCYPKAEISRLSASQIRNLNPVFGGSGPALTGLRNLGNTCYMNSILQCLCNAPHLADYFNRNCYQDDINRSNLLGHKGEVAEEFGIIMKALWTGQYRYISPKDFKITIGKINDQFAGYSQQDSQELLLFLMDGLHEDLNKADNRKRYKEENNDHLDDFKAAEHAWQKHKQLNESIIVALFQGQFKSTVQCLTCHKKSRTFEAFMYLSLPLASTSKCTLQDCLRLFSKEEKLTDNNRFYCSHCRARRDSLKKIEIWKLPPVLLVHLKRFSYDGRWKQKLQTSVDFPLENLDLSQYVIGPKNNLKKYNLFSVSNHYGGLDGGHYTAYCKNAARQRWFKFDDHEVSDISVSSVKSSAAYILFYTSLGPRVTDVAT
How it was run: as §1

USP9X = USP9X (UniProt Q93008)
USP9X, sequence (Q93008 whole entry): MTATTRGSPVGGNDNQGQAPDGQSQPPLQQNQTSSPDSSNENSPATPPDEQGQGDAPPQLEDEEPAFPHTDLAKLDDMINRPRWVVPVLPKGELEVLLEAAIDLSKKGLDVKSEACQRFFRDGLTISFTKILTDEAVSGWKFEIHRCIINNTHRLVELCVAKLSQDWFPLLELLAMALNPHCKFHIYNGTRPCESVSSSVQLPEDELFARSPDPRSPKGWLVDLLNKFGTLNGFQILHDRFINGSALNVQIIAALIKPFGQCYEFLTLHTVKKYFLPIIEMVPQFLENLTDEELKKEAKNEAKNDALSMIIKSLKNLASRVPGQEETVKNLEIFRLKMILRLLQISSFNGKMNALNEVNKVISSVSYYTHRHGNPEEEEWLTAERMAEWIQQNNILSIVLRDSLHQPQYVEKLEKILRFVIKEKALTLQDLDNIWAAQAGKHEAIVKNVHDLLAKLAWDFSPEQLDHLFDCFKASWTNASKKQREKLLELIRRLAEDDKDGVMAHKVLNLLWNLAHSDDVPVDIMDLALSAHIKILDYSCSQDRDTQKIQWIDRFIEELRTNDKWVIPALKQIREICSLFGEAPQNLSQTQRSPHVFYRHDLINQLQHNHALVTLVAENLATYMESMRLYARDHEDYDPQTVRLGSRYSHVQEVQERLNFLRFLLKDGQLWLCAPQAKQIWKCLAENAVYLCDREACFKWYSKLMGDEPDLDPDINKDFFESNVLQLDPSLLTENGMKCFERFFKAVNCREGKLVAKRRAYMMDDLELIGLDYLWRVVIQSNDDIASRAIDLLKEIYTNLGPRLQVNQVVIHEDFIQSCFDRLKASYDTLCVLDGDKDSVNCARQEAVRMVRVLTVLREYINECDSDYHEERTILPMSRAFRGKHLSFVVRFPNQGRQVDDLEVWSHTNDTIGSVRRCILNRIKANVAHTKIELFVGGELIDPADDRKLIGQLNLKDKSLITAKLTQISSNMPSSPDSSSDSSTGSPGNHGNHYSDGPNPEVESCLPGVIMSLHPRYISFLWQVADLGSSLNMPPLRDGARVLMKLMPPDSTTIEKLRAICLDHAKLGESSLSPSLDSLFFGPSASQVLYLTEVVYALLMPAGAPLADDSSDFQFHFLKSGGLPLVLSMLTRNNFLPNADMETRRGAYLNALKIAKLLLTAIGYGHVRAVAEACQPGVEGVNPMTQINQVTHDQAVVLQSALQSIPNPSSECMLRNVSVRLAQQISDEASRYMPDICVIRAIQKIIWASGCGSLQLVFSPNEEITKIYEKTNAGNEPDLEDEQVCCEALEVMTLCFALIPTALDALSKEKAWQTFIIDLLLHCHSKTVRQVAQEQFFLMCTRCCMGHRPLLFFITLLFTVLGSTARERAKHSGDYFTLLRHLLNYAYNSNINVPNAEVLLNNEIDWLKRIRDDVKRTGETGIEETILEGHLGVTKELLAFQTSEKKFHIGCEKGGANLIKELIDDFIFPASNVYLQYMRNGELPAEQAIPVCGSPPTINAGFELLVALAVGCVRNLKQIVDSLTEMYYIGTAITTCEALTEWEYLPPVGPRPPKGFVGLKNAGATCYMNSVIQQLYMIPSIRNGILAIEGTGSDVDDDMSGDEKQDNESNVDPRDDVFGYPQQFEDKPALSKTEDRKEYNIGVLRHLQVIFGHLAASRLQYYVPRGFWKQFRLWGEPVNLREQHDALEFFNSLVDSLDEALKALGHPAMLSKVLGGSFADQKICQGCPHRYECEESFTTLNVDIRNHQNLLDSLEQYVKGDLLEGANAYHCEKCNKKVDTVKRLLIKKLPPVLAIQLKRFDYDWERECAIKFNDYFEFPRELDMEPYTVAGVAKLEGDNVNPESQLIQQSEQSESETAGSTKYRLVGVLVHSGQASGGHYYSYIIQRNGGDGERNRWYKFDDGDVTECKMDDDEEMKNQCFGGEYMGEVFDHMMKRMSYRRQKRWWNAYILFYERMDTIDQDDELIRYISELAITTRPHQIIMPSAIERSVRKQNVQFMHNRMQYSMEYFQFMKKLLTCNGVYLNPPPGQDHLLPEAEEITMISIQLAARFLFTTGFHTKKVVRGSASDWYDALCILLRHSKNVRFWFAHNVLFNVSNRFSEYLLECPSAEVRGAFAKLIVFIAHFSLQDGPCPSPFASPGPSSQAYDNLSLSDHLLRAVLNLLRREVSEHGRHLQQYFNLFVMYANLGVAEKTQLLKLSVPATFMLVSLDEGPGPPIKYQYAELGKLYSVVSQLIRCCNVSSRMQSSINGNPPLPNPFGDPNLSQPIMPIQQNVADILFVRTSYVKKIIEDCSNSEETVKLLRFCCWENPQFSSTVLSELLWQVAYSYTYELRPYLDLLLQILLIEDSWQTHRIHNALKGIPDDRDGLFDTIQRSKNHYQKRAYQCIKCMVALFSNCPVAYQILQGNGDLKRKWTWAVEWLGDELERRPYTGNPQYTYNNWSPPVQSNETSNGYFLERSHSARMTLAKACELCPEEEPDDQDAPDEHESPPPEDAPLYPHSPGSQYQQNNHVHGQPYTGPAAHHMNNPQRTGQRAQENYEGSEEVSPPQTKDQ
How it was run: as §1

UniProt O00487 = target: UniProt O00487
UniProt O00487, sequence (O00487 whole entry): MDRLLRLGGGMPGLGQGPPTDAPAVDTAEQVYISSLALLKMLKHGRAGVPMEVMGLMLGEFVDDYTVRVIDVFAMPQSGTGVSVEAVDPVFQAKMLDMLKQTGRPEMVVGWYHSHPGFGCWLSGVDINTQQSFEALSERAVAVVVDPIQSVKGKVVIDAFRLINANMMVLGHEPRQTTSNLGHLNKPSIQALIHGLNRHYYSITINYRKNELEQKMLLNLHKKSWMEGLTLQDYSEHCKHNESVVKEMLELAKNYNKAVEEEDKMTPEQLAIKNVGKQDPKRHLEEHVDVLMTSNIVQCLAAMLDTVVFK
How it was run: as §1

Measured: log2 ratio of Biotin-Ahx-Ub-VS probe labelling

O=C(CCl)NCc1cccc(N2CCCC2=O)c1
inactive: USP42 -0.175 | USP46 0.179 | USP47 0.109 | USP48 -0.0848 | USP5 0.238 | USP54 0.342 | USP7 -0.0593 | USP8 -0.147 | USP9X -0.272 | UniProt O00487 0.135
